Source: PubChem BioAssay
Autofluor counter = counter-screen for toxin protease inhibitors: compound fluorescence; compound autofluorescence counterscreen, microsphere flow cytometry; stronger effect = higher value; fluorescence intensity (test concentration not listed); hit rate 3.1% among 360,000; AID 624483; in the data active = fluorescence intensity above about 16000; inconclusive = no clear call, values can overlap the other calls
BoNT F protease = BoNT F light chain protease inhibition. Multiplex microsphere protease cleavage assay, flow cytometry. inhibition, % at 10 µM. hit rate 0.22% among 360,000. AID 588497; in the data active = inhibition above about 35%, passing the limit was not always enough; inconclusive = no clear call, values can overlap the other calls
BoNT-A LC inh2 = blocks Botulinum neurotoxin A light chain protease | multiplex microsphere protease substrate cleavage, flow cytometry | inhibition, % at 10 µM | hit rate 0.17% among 360,000
Anthrax LF prot = blocks Bacillus anthracis lethal factor protease | inhibition, % at 10 µM | P15917 | multiplex microsphere protease cleavage assay, LF | hit rate 0.12% among 360,000
Target sequence (P15917 whole entry, looked up): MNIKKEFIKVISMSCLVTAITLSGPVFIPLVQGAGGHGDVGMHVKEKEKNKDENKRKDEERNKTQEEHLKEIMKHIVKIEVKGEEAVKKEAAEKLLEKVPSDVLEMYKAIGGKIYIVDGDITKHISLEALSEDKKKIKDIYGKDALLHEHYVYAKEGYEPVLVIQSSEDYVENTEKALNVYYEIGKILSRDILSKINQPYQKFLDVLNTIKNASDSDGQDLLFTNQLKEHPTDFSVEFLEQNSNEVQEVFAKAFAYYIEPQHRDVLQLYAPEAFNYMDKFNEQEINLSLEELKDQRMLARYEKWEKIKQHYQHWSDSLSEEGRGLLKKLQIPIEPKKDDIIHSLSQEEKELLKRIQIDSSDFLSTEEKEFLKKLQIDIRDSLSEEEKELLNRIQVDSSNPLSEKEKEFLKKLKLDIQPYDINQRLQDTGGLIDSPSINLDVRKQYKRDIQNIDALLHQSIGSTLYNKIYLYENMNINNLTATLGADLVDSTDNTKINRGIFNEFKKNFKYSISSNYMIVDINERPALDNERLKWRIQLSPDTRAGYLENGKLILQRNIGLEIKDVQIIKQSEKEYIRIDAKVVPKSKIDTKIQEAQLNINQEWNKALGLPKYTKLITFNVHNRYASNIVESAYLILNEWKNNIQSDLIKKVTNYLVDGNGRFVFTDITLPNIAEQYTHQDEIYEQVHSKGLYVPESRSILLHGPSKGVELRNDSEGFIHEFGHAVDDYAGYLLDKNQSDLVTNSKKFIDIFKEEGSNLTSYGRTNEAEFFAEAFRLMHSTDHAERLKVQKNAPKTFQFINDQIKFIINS
Vc quorum ag = induces V. cholerae light production without autoinducers. V. cholerae BH1578 lux reporter, luminescence, 6 h. activation, % at 18.7 µM. hit rate 0.16% among 350,000. AID 588436; in the data active = activation mostly above about 9.7%, no sharp cut-off; inconclusive = no clear call, values can overlap the other calls; inactive = mostly below about 3.7%
Of the large screens only hits and unclear results are named; the others gave an inactive call; ! = a repeat was not active. A selection: hits, their analogues and other compounds. The true share with any hit is near 3.5%. Cut-off read from the data, not from the text of the source, unless noted: active = inhibition above about 30%; inconclusive = no clear call, values can overlap the other calls; inactive = below that.

Cc1cccn2c(=O)c3c(nc12)N1CCc2ccccc2C1C1(C3)C(=O)NC(=O)N(C)C1=O (configuration not stated)	Autofluor counter 19729
COCCCNC(=O)c1cccn2c(=O)c3cc4ccccc4cc3nc12	Autofluor counter 24282, BoNT-A LC inh2 inconclusive
CCOC(=O)c1cnc(Nc2nc3ccccc3o2)nc1C	Autofluor counter 20539
N=C1N(/N=C/c2ccccc2)C(=Nc2ccccc2)C(=S)N1c1ccccc1	Autofluor counter 18941
c1ccc(SC23CCCCN(CCC2)[C@]32CO2)cc1 (some centres not stated)	none (no result: Vc quorum ag)
CC(C)CC(C(=O)NCC1CCCO1)N(C(=O)Cn1nnc(-c2ccc(F)cc2)n1)c1cccc(C(F)(F)F)c1 (configuration not stated)	Autofluor counter 23362, BoNT-A LC inh2 inconclusive
Cc1ccc(N2CC(C(=O)Nc3nccs3)CC2=O)cc1Cl (configuration not stated)	Autofluor counter 23923
COc1ccc2nc(SCC(=O)O)nc(C)c2c1	Vc quorum ag 15
Cc1ccc2sc(NC(=O)CSc3nc(C)cc(C)c3C#N)nc2c1	Autofluor counter 22663, BoNT-A LC inh2 inconclusive
COc1ccc(-c2ccc(/C=C(\NC(=O)c3ccccc3)C(=O)N3CCOCC3)o2)cc1	none
Cc1cccn2c(CNCC3(c4ccccc4)CCCC3)c(C(=O)N3CCOCC3)nc12	none
CCNC(=S)NNC(=O)c1ccc(OC(F)F)cc1	Autofluor counter 23106
COC(=O)C[C@@H]1C[C@H]2c3cc(NS(C)(=O)=O)ccc3O[C@H]2[C@H](CO)O1	none
OCC[C@@H]1C[C@H](O)[C@@H](O)[C@]2(CCCO2)O1	none
CSc1ccc(S(=O)(=O)NCC(=O)OCC(=O)N2CCC(C)CC2)cc1[N+](=O)[O-]	none
COc1ccc(CCN2CC(C(=O)NCc3ccco3)CC2=O)cc1OC (configuration not stated)	Autofluor counter 16739
COc1ccc(N(CC(=O)N2CCc3ccccc32)S(=O)(=O)c2c(C)n[nH]c2C)cc1	Autofluor counter 17257, BoNT-A LC inh2 inconclusive
COc1ccc(-c2ccnc3nc(Sc4ncc(C(F)(F)F)cc4Cl)nn23)cc1	Autofluor counter 20277
CCOc1ccc2nc(NC(=O)c3ccc(S(=O)(=O)N4CCOCC4)cc3)sc2c1	none
CCOC(=O)N1CCN(C(=O)C2CCN(Cc3ccc(O)c(OCC)c3)CC2)CC1	none
Cn1c2ccc(F)cc2c2ncn(Cc3ccco3)c(=O)c21	Autofluor counter 23973
CC1=CC(C)(C)N(C(=O)c2ccccc2)c2ccccc21	Autofluor counter 23091
Nc1c(S(=O)(=O)c2cccs2)c2nc3ccccc3nc2n1Cc1ccccc1	Autofluor counter 16336
O=C1CNC(=O)N1CC(=O)N1CCCc2ccccc21	Autofluor counter 20063, BoNT-A LC inh2 inconclusive
COc1ccc(NC(=O)c2csc(Cc3ccc(Cl)cc3)n2)cc1	none
Cc1ccc(N2CC(C(N)=O)CC2=O)cc1 (configuration not stated)	Autofluor counter 18778, BoNT-A LC inh2 inconclusive
O=C(Nc1ccon1)c1cccc(S(=O)(=O)N2CCCC2)c1	Autofluor counter 19894
O=C(Nc1ccc(S(=O)(=O)NCc2ccccc2)cc1)C1CCCCC1	none (no result: Autofluor counter, BoNT F protease, BoNT-A LC inh2, Anthrax LF prot)
O=C(O)CCNS(=O)(=O)c1ccc(Oc2ccccc2Cl)cc1	Autofluor counter 17172
OC(COCc1ccccc1)Cn1cnc2ccccc21 (configuration not stated)	Autofluor counter 16259, BoNT-A LC inh2 inconclusive
CC(C)(Oc1ccc(Cl)cc1)C(=O)NCc1ccncc1	Autofluor counter 20771
C/C(=N\NC1=N[C@H]2CS(=O)(=O)C[C@H]2S1)c1ccccc1	none
CS(=O)(=O)N(CC(=O)Nc1ccccc1C(=O)NCc1ccco1)c1ccc2c(c1)OCCO2	Autofluor counter 23961
CCc1ccc(CCC(=O)Nc2nc(CC(C)=O)ns2)o1	Autofluor counter 16142
COCCCNC(=O)c1cc(C)nc2ccc(F)cc12	Autofluor counter 21925
CC(=O)C(Sc1nn(C)c(=S)s1)C(=O)Nc1ccccc1 (configuration not stated)	Autofluor counter 23581, Vc quorum ag 25
S=c1[nH]nc(-c2ccccc2)n1C1C=CCCC1 (configuration not stated)	Autofluor counter 16741
O=C(NCc1ccccn1)c1c(Cl)cccc1Cl	BoNT F protease inconclusive
OC[C@@H]1CN(Cc2ccco2)C[C@H](n2cnc3c(NCc4ccc(F)cc4)ncnc32)O1	none
O=C(Nc1ccc2c(c1)OCO2)c1cc(C2CCCCN2C(=O)CCCc2ccccc2)on1 (configuration not stated)	none
CCOc1ccccc1N1CC(C(=O)NCCc2ccc(S(N)(=O)=O)cc2)CC1=O (configuration not stated)	Autofluor counter 20308
CN(/N=C/c1c[nH]c2ccccc12)c1cnn(-c2ccc(F)c(Cl)c2)c(=O)c1Cl	Autofluor counter 20923
CN(C)S(=O)(=O)c1cccc(COC(=O)CN2C(=O)NC3(CCCC3)C2=O)c1	none
Cc1nn(C)cc1CNC(=O)c1ccc(Br)o1	Autofluor counter 20359
CCOC(=O)Nc1c(C)n(C)n(-c2ccccc2)c1=O	Autofluor counter 19722
COc1cccc(C(=O)Nc2c[nH]c(=O)[nH]c2=O)c1	none
COc1cc(C(=O)N2CCC(NC(=O)C(Cc3ccc(C(C)C)cc3)NC(C)=O)CC2)cc(OC)c1OC (configuration not stated)	none
COc1ccc(NC(=O)C(C)N2C(=O)C3CC=C(Cl)CC3C2=O)cc1 (configuration not stated)	none
COc1cccc(CN2CCN(CCCc3ccccc3)C(CCO)C2)c1O (configuration not stated)	BoNT F protease inconclusive, BoNT-A LC inh2 inconclusive
c1ccc2nc3c(nc2c1)c1ccccc1n3CCN1CCOCC1	none
COc1ccc(Cl)cc1N1C(=NC(=O)C2CCCCC2)SC2CS(=O)(=O)CC21 (configuration not stated)	none
COc1cccc(C2C(C#N)=C(N)Oc3c2oc(CO)cc3=O)c1OC (configuration not stated)	Autofluor counter 22208
CSc1ccccc1NC(=O)CN1CCN(S(=O)(=O)c2ccccc2[N+](=O)[O-])CC1	none
CCOC(=O)c1sc2nc(CC(=O)OC)nc(NCCN3CCOCC3)c2c1C	none
COc1ccc(S(=O)(=O)N2CCC3(CC2)OCCN3S(=O)(=O)c2cccs2)cc1OC	Autofluor counter 20013
CCCOc1cccc(C2/C(=C(\O)c3ccc4c(c3)OCCO4)C(=O)C(=O)N2CCCn2ccnc2)c1 (configuration not stated)	none
CC(C)c1nc2oc3c(NCCO)ncnc3c2c2c1COC(C)(C)C2	BoNT F protease inconclusive
COc1cccc(/C=N/n2c(N)c(S(=O)(=O)c3cccs3)c3nc4ccccc4nc32)c1OC	Autofluor counter 16852
Cc1cc(C)c2c(C)c(C(=O)NCc3ccncc3)oc2c1	none
Cc1noc(C(F)(F)F)c1C(=O)NNC(=O)c1cccc(C(F)(F)F)c1	BoNT F protease inconclusive, BoNT-A LC inh2 inconclusive
O=C(CN1CCCCCC1)N/N=C/c1cccc(Cl)c1Cl	none
CCOC(=O)c1c(SC)[nH]c2c(Cl)cccc2c1=O	none
O=C(c1cccc(S(=O)(=O)N2CCOCC2)c1)N1CCCc2ccccc21	none
CCCC1CCC(C2=N/C(=C\c3ccc(OC)c(OC)c3)C(=O)O2)CC1 (configuration not stated)	Autofluor counter 22779
CCCCCOC(=O)CCN1C(=O)/C(=C2\SC(=S)N(CCC(=O)OCCCCC)C2=O)SC1=S	BoNT-A LC inh2 39.8
CCOC(=O)c1ccc(NC(=O)Nn2cnnc2)cc1	none
CCOc1ccccc1NC(=O)C1CCN(S(C)(=O)=O)CC1	BoNT F protease inconclusive
CCNC(=O)c1c(C)[nH]c(C(=O)OCC)c1C	Autofluor counter 24505
CCOc1nc(-c2ccc(OC)cc2)ccc1-c1noc(-c2ccncc2)n1	Autofluor counter 23147, BoNT-A LC inh2 inconclusive
